Compounds with a hit are over-represented: about 3.6% of the library has one in this group of screens.
Giardia FBPA inh – inhibitors of Giardia lamblia fructose-1,6-bisphosphate aldolase; purified Giardia FBPA; Potency, µM (titrated, usually from 59.6 µM), without a hit: at the highest dose activity, negative = inhibition, actives largely listed as inhibitors; hit rate 0.71% among 290,000; note: nearly all actives have a fitted effect of over 55% in size
Target sequence (A8B2U2 whole entry, looked up): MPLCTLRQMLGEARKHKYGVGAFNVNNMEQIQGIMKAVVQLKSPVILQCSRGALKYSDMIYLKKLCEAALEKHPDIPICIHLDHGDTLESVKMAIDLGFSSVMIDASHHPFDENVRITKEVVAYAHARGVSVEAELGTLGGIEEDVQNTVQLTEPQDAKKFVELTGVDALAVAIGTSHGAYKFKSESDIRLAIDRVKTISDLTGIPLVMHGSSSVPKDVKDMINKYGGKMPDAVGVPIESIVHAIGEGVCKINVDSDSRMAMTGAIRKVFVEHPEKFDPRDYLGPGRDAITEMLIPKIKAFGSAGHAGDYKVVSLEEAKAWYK
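Giardia FBPA (40 nM reagent) was preincubated 10 min at RT with compound (up to 57.5 uM final), then substrate plus GAPDH/TPI/NAD/arsenate coupling system with diaphorase/resazurin was added; resorufin fluorescence (525/598 nm) was read after 20 min.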
AmpC detergent – inhibitors of E. coli AmpC beta-lactamase with detergent | P00811 | AmpC hydrolysis of nitrocefin, absorbance 480 nm, 0.01% Triton | Potency, µM (top dose mostly 114 µM), for inactives: at the highest dose activity change, negative = inhibition, usual class: inhibitors | hit rate 0.041% among 370,000;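 note: 0% = no-compound wells and -100% = no-enzyme wells; nearly all actives have a fitted effect of over 25% in size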
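20 mM phosphate pH 7.0 + 0.01% (detergent screen) or 0.0001% Triton X-100; 5.3 nM AmpC reagent; cpd preinc 15 min RT; nitrocefin (800 uM stock) to start; A480 q20 s × 4 min; Activity was normalised to no-enzyme and no-compound control wells.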
Sm TGR block – inhibitors of Schistosoma mansoni thioredoxin glutathione reductase; purified TGR, DTNB reduction, TNB absorbance 405 nm; Potency, µM (doses to about 114 µM), without a hit: at the top dose activity change, negative = inhibition, most hits filed as inhibitors; hit rate 3% among 360,000; Q962Y6; note: nearly all actives have a fitted effect of over 60% in size
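Kinetic colorimetric format: TGR-catalysed, NADPH-driven DTNB reduction monitored via TNB absorbance. Enzyme dispensed at 20 nM; compound exposure 15 min at room temperature before reaction start.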
AmpC inh no detg – inhibitors of E. coli AmpC beta-lactamase without detergent; P00811; AmpC nitrocefin hydrolysis, absorbance 480 nm, 0.0001% Triton; Potency, µM (doses to about 57.1 µM), inactives show top-dose activity change, negative = inhibition, hits mostly inhibitors; hit rate 0.52% among 330,000;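 note: plate controls were no compound for no effect and no enzyme for full effect; nearly all actives have a fitted effect of over 20% in size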
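20 mM phosphate pH 7.0 + 0.01% (detergent screen) or 0.0001% Triton X-100; 5.3 nM AmpC reagent; cpd preinc 15 min RT; nitrocefin (800 uM stock) to start; A480 q20 s × 4 min; Activity was normalised to no-enzyme and no-compound control wells.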
Starred values were filed as active, the others as inactive; ? = inconclusive; nt = no result shown; [ ] = remark or other dose. Calls come from the whole dose curve; as a rule, active = well fitted curve in the direction sought with a large enough effect; inconclusive = small, poorly fitted or top-dose-only effect, or another doubt; inactive = no such curve, though single readings can be large; an effect the other way counts as inactive or inconclusive. Unless noted, % is set by controls: 0 for no effect and ±100 for the full control effect; potency is the fitted concentration of half-maximal effect.

SMILES | Giardia FBPA inh | AmpC detergent | Sm TGR block | AmpC inh no detg
CC1(C)CC(=O)C(Sc2ccccc2)=C(O)C1 | -15.0% | -13.1% | 10µM* | -31.8%
CCN1C(=O)[C@H]2[C@@H](c3ccc(-c4ccc(F)cc4)c(OC)c3)N[C@@](CC(C)C)(C(=O)OC)[C@H]2C1=O | nt | -1.9% | 39.8µM* | 143.8%
O=C(O)CCn1cc(C=C2C(=O)NC(=S)NC2=O)c(-c2cc3ccccc3oc2=O)n1 | ? | 3.8% | 10µM* | -18.7%
CCOC(=O)N1CCC(NC(=O)CS(=O)Cc2nc(-c3ccc(OC)c(OC)c3)oc2C)CC1 (stereo unspecified) | -10.2% | ? | ? | 71.2%
CCOc1ccc(N2C(=O)CC(NC3CCCCNC3=O)C2=O)cc1 (stereo unspecified) | 6.2% | -2.9% | 22.4µM* | -13.8%
O=C(Nc1cccc(Br)c1)N1CCC(CN2CCCCC2)CC1 | nt | 21.0% | -2.6% | nt
CCCCc1ccc(NC(=O)CSCc2cc(=O)[nH][nH]2)cc1 | -0.2% | -0.7% | -2.6% | 17.8µM*
NCc1ccccc1CS(=O)(=O)N1CCOCC1 | nt | nt | nt | -23.7%
Cc1onc(-c2ccccc2)c1C(=O)n1nnc2ccccc21 | -0.8% | 6.7% | 17.8µM* | -7.2%
Cn1c(COc2ccc(Br)cc2)nnc1SC1CCc2ccccc2C1=O (stereo unspecified) | 17.7µM* | -3.8% | ? | -17.1%
COc1ccc(OC)c(N(CC(=O)NCCSCc2ccco2)S(=O)(=O)c2ccc(OC)c(OC)c2)c1 | nt | -7.1% | -24.8% | -7.8%
Cc1ccc(-c2nc(=S)c3c(n2Cc2ccco2)CCCC3)cc1 | 6.9% | ? | 8.91µM* | -9.6%
COc1cccc(CN2CCNC(=O)C2CC(=O)N(C)CC2CCOCC2)c1 (stereo unspecified) | nt | 7.9% | ? | 19.9%
CCN(CC)c1ccc(/C=C(/C#N)C(=O)NCc2ccccc2)o1 | -3.8% | 4.2% | 35.5µM* | -44.6%
O=c1c2ccccc2nc2n1CC/C2=C/N1CCN(c2cccc(C(F)(F)F)c2)CC1 | ? | 2.8% | 31.6µM* | -1.0%
CCc1ccccc1NC(=O)CN1CCCN(Cc2cc(C)ccc2C)S1(=O)=O | nt | 11.8% | 0.3% | nt
CCNC(=S)N(CCO)Cc1cc2cc3c(cc2[nH]c1=O)OCO3 | -9.2% | -14.1% | ? | -20.3%
O=C(CCC1COc2ccccc2O1)NCc1ccco1 (stereo unspecified) | -2.0% | -10.1% | 39.8µM* | -29.1%
O=C(C1=C[C@@H]2[C@H]3C(=O)N(c4cccc(Cl)c4)C(=O)[C@H]3[C@@H](C(=O)c3ccc(Cl)cc3)N2C=C1)c1ccccc1 | -15.2% | -9.9% | 22.4µM* | 12.6µM*
CCCCN(C(=O)c1ccc(N2CCCC2=O)cc1)c1c(N)n(Cc2ccccc2)c(=O)[nH]c1=O | nt | -8.3% | -2.3% | -7.0%
CCOC(=O)N1CCN(C(=O)c2ccc(CS(=O)Cc3ccccc3Cl)o2)CC1 (stereo unspecified) | nt | -1.7% | ? | 28.4%
CCOc1ccc(CN(C)C(=O)CNC(=O)c2ccc3ccccc3c2)cc1OC | 7.1% | 1.1% | 3.8% | 86.3%
CC1CCN(S(=O)(=O)c2ccc(NC(=O)C3CSC4(C)CCC(=O)N34)cc2)CC1 (stereo unspecified) | nt | ? | -6.0% | 14.1µM*
CCOc1ccc(NC(=O)N[C@@H](Cc2ccccc2)C(=O)O)cc1 | -7.4% | 1.4% | 5.8% | -0.9%
COc1ccccc1N1C(=O)c2ccc(C(=O)Nc3ccc(C(=O)O)cc3)cc2C1=O | -6.0% | -5.1% | 89.1µM* | -16.7%
SMILES | Giardia FBPA inh | AmpC detergent | Sm TGR block | AmpC inh no detg
CC(C)c1ccc(CNC(=O)c2ccc(N3CCCC3)c(NC(=O)NCc3ccc(F)cc3)c2)cc1 | nt | 8.7% | 3.1% | nt
COCCN1CCN(Cc2cn(C)nc2-c2cccc(Cl)c2)CC1 | 2.5% | -1.7% | -3.6% | 3.0%
CCCN1C(=O)/C(=C/c2ccc(C)o2)NC1=S | ? | 1.9% | 6.31µM* | -43.9%
C=CC(C1=CC(=O)C(OC)=CC1=O)c1ccccc1 (stereo unspecified) | 19.9µM* | nt | nt | nt
Oc1c(Cl)cc(Cl)cc1C=Nc1ccccc1N1CCCC1 | ? | ? | 15.8µM* | -19.7%
CCN(CC)CCCN1C(=O)C(O)=C(C(=O)c2ccc(C)o2)C1c1ccc(C)o1 (stereo unspecified) | -2.6% | 6.2% | 50.1µM* | -12.9%
N#Cc1c(NC(=S)NC(=O)c2ccccc2)sc2c1CCC2 | -8.9% | -11.9% | 3.98µM* | -11.7%
CCCN(CCC)CCCNC(=O)c1cc2c(=O)n(C)c3ccccc3c2s1 | nt | 3.4% | 10µM* | nt
COc1ccccc1N1CCN(CC(=O)N2CCCC2)CC1 | ? | 2.2% | -8.9%[57.1 µM] | -0.6%
